# Compound activity deposited in PubChem BioAssay by several laboratories.
# An excerpt weighted towards active compounds, which were near 4% of everything screened.
# Measles CPE: protection of cells from measles virus | protection (pct of control), % at 4 µM | actives 1.5% (n = 140,000) | Measles virus-infected cells, CPE protection, absorbance; in the data active means protection mostly above about 24%, no sharp cut-off; inactive means mostly below about 26%
# KCC2 mod: KCC2 (human) Cl- transport modulation; Q9H2X9; KCC2 cells, thallium flux FluoZin-2 fluorescence; B-score of Tl+ flux slope (higher = more flux/activation; lower = inhibition) at 10 µM; actives 2.2% (n = 190,000); AID 1456;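 active means thallium flux slope and its plate-corrected score both differing from the plate sample mean at a set confidence after two filtering rounds, in either direction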;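 further: slope of fluorescence scaled to starting intensity during 10 to 20 s after thallium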
# Arbovirus anti: arbovirus infection inhibition | arbovirus infection cell-based antiviral screen | inhibition, % at 10 µM | actives 0.37% (n = 200,000) | AID 1251; in the data active means inhibition above about 30%
# ROMK mod: human ROMK K+ channel modulation, primary screen. P48048. Tet-inducible ROMK, thallium flux fluorescence; actives lie on both sides. B-score at 10 µM. actives 2% (n = 130,000);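 active means signal ratio slope over the read window, or its plate-corrected B-score, at least 3 SD from the plate mean, either direction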;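 further: B-score of the F/F0 ratio slope over 7 to 12 s after thallium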
# HSV augment: increases HSV replication in cells | AID 1956 | maximum fold increase | HSV replication augmentation in cells, fold increase | actives 0.005% (n = 220,000); in the data active means maximum fold increase above about 1.5; inconclusive means no clear call, values can overlap the other calls; tested in PC3 cells
# ROMK hit retest: human ROMK channel modulation, retest confirmation; shares compounds with ROMK mod; ROMK thallium flux, fluorescence ratio; active compounds read low; normalized thallium flux (F/F0 slope) at 10 µM; actives 54% (n = 3,000); AID 1917;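 active means Flux at 10 µM at least 3 SD below or above vehicle control mean in one or both replicates; inconclusive means no clear call, values can overlap the other calls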
# An asterisk follows results filed as active; i = inactive; ? = inconclusive; nt = no result given.
SMILES,Measles CPE,KCC2 mod,Arbovirus anti,ROMK mod,HSV augment,ROMK hit retest
CCC1=NN2C(=N)/C(=C/c3c(C)nn(-c4ccccc4)c3Cl)C(=O)N=C2S1,71.3*,0.913,13.6,-3.09*,i,0.0467*
COc1c(C(=O)NNC(=O)c2ccccc2)csc1Br,nt,0.037,nt,nt,i,nt
CCCN(CCC)C(=O)Cn1c(=O)n(CCCCC(=O)NC2CCCC2)c(=O)c2ccccc21,8.5,-0.779,2.1,nt,i,nt
O=C(O)COc1ccccc1/C=N/NC(=O)c1cccc(S(=O)(=O)N2CCOCC2)c1,nt,0.25,18.6,-0.00739,i,nt
COc1ccc(C2/C=C\CN(CC(C)(C)C)CC(=O)N2Cc2ccc(F)cc2)cc1 (stereo unspecified),nt,-0.546,nt,nt,i,nt
CCc1cccc(NC(=O)c2ccc3c(=O)n4c(nc3c2)CCCCC4)c1,nt,-2.59,nt,-0.28,i,nt
O=C(Cc1ccccc1)NNc1c2ccccc2nc2ccccc12,nt,0.188,-8.3,-0.136,i,nt
Cc1ccc2[nH]c(-c3cccc(F)c3)cc(=O)c2c1,9.7,-0.0492,-7.5,3.07*,i,0.0834
Cc1ccc(C(=O)NCC(=O)OC(C)C(=O)Nc2ccc(N(C)C)cc2)s1 (stereo unspecified),nt,0.274,-2.7,nt,i,nt
CCCNC(=O)c1nnsc1S(=O)c1ccc(Cl)cc1 (stereo unspecified),nt,0.357,-37.2,-6.4*,i,0.0553*
S=C(NC1CCCC1)N1CCN(C/C=C/c2ccccc2)CC1,nt,-3.01,3.4,-0.79,i,nt
Cc1cc(/C=N/n2cnnc2)c(C)n1-c1cc(Cl)ccc1Cl,8.7,-0.858,-15.3,nt,i,?
Nc1nnc(-c2ccc(Cl)c([N+](=O)[O-])c2)s1,nt,1.35,11.9,-0.042,i,nt
CC(C)(C)C(=O)CSc1ncnc2sc3c(c12)CCC3,nt,0.808,-2.2,0.00621,i,nt
Cc1ccc(NC(=O)NCC2CCN(Cc3cccc(Cl)c3)CC2)c(Cl)c1,nt,0.253,5.5,-1.31,i,nt
N#CC1=C(N)NC(SCC(=O)c2ccc(Cl)cc2)=C(C#N)C12CCCC2,18.5,-1.8,-11.8,-2.34*,i,0.0662*
CCOC(=O)c1c(NC(=S)Nc2ccccc2)sc(C)c1C,13.3,0.0551,4.2,nt,i,nt
Cc1cc(Nc2ccccc2)nc2cc(O)ccc12,6.0,-1.61,9.3,0.142,i,nt
COc1ccc(-n2c(SCc3cccnc3)nc3c(c2=O)SCC3)cc1OC,nt,-3.36,10.1,-0.473,i,nt
C=CCn1c(COc2ccc(Cl)cc2)nnc1SCc1ccc(C#N)cc1,nt,-1.39,2.7,nt,i,?
CCOC(=O)c1c(CSC(=N)N)n(-c2ccc(Br)cc2)c2cc(Br)c(OC(C)=O)cc12,2.2,1.21,-34.5,-5.21*,i,0.0451*
Cc1ccc(CSCC(=O)NN=C2CCN(C)CC2)cc1,3.9,-0.586,0.6,0.905,i,nt
Cn1cc(/C=C(\C#N)C(=O)Nc2ncc(Cc3cccc(Cl)c3)s2)c2ccccc21,4.1,i,-26.6,-2.43*,i,0.0592*
O=C(Cn1cnc2scc(-c3ccc(F)cc3)c2c1=O)N1CCOCC1,13.9,0.0973,2.5,1.14,i,nt
Cc1sc2nc(CN3CCCC3)nc(N3CCN(S(=O)(=O)c4cccs4)CC3)c2c1C,13.1,nt,-19.1,-2.52*,i,0.0553*
SMILES,Measles CPE,KCC2 mod,Arbovirus anti,ROMK mod,HSV augment,ROMK hit retest
CC1(C)OC(c2ccccc2)=C/C(=C/C=N/NC(=O)c2ccncc2)O1,nt,-0.728,13.0,1.02,i,nt
O=C(NC1CCCCC1)C1CCN(S(=O)(=O)c2cccs2)CC1,12.2,nt,-3.4,-0.0571,i,nt
NC(=O)CSc1nc2ccccc2n1Cc1ccccc1,21.1,0.721,-10.8,-1.52,i,nt
C=CCn1c(SCCN2CCCC2)nc2c([nH]c3ccccc32)c1=O,nt,-1.14,2.4,nt,nt,nt
C=C1N(c2cccc(Cl)c2)C(=O)OC1(C)C,nt,0.664,-2.6,1.36,i,nt
Cc1noc(NS(=O)(=O)c2ccc(N/C=C\C(=O)c3ccc(F)cc3)cc2)c1C,nt,-0.0714,-0.4,3.89*,i,0.0829
O=S(=O)(Nc1nc2ccccc2s1)c1ccc(Br)s1,9.3,-1.74,2.7,-3.18*,i,0.0525*
CCCC1=NN2C(=N)/C(=C\c3cc(C)n(Cc4ccccc4)c3C)C(=O)N=C2S1,nt,0.997,nt,nt,i,nt
CO/N=C/C(=N\Nc1ccc(OC)cc1)C(=O)c1ccc(F)cc1,nt,-0.015,-12.7,0.365,i,nt
CCOC(=O)/C=C/C(=O)N1CCN(C(=O)/C=C/C(=O)OCC)CC1,nt,1.06,nt,0.665,i,nt
Cc1sc2ncnc(SCC(=O)NC(C)C(C)C)c2c1C (stereo unspecified),nt,1.66,0.8,1.42,i,nt
N#CC(C#N)=C1C=CC=CN1/C(=C\c1ccccc1Cl)C(=O)c1ccccc1,1.3,-2.31,-31.7,-5.58*,i,0.0411*
O=C1NCC(O)=C1C=Nc1ccccc1O,nt,1.43,nt,2.36,i,nt
Cc1ccc(OCc2nnc(SCC(=O)C(C)(C)C)n2Cc2ccco2)cc1,10.8,nt,0.9,-3.59*,i,0.0746
Cc1ccn2cc(C34CC5CC(CC(C5)C3)C4)nc2c1,nt,0.0805,17.8,-1.25,i,nt
O=C(NC1CCCCCC1)c1c2c(nc3ccccc13)CCN(Cc1ccccc1)C2,16.8,-0.386,4.2,-4.31*,i,0.0622*
O=C1N/C(=C\c2ccc(O)cc2)C(O)=C1C=NCc1ccccc1,1.5,0.124,-31.2,2.13*,i,0.0873
COc1ccc(-c2cc(C(F)(F)F)nc(S(C)(=O)=O)n2)cc1,2.9,0.189,-31.9,-4.23*,i,0.0552*
COc1cccc(CN2C(=O)[C@@H]3Cc4c([nH]c5ccccc45)C(C)(C)N3C2=O)c1,nt,nt,nt,nt,i,nt
CCC(=O)N1CCc2cc(S(=O)(=O)CCC(=O)Nc3ccc(OC)c(OC)c3)ccc21,nt,1.2,8.1,0.0338,i,nt
Fc1cccc(-c2oncc2-c2nnnn2-c2ccc(Cl)cc2)c1,11.6,-1.36,-4.0,-7.45*,i,0.0733
COC(=O)/C=C1\SC(=NC(=O)c2ccc(C)cc2)NC1=O,nt,1.09,0.2,-4.14*,i,0.0454*
N#C/C(=C/c1ccc(N2CCCCCC2)o1)c1cccc(F)c1,4.8,-0.59,0.5,-2.9*,i,0.0571*
CC1(C)CC(=O)C(C=Nc2ccncc2)=C(O)C1,nt,-0.162,nt,0.785,i,nt
CCOC1=C/C(=C/c2c(N)n3nc(-c4ccccc4)sc3nc2=O)C=CC1=O,nt,-1.78,33.3*,-3.54*,nt,0.0439*
Cc1ccc(N(CC(=O)NC(C)(C)C)C(=O)CS(=O)CC(=O)Nc2ccc(F)cc2)cc1 (stereo unspecified),nt,1.03,2.4,-0.069,i,nt
CCC(c1nnnn1Cc1ccc(F)cc1)N1CCN(C2CCCCC2)CC1 (stereo unspecified),36.9,nt,-4.3,-3.03*,i,?
NC(N)=NC1=NC(=O)C(Cc2ccccc2)S1 (stereo unspecified),nt,0.538,-2.3,0.574,i,nt
CCOC(=O)Cn1c(=N)n(CCOc2ccc3ccccc3c2)c2ccccc21,5.9,nt,-6.5,-4.17*,i,0.0561*
